Results published in the supplement of paper PMC7380943.

system: CLZ3 (HCA2 human fibroblast dual HR-NHEJ reporter); test: NHEJ repair efficiency (GFP+ cells) relative to control (log10 fold); higher = more non-homologous end joining; conditions: 5 µM; doxycycline 0.5 ug/mL
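Note: compound given one day ahead of doxycycline, which switches on I-SceI endonuclease to cut the chromosomally integrated reporter and create DSBs.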

`CC12CCC(CC1)C(C)(C)O2` [Eucalyptol] and `CC[C@@H]1[C@H]2CCCCN3[C@H]2[C@H](C[C@H]3[C@@H]2C[C@H](C)C(=O)O2)[C@@H]2[C@H]1OC(=O)[C@H]2C` [Tuberostemonine] are within 0.2 log units of each other in “NHEJ repair efficiency (log10)” value: 0.0692 for the first, 0.233 for the second.

`COc1cc2ccc(=O)oc2c(O)c1O` [Fraxetin] and `C=C(C)C(=O)Cc1c(OC)ccc2ccc(=O)oc12` [Murrayone] are within 0.2 log units of each other in “NHEJ repair efficiency (log10)” value: 0.113 for the first, 0.0921 for the second.

`COc1cc2c(cc1O)C[C@H]1c3cc(O)c(OC)cc3CC[N@@+]1(C)C2` [Phellodendrine] and `O=c1cc(-c2ccc(O)c(O)c2)oc2c([C@@H]3O[C@H](CO)[C@@H](O)[C@H](O)[C@H]3O)c(O)cc(O)c12` [Orientin] are within 0.2 log units of each other in “NHEJ repair efficiency (log10)” value: 0.199 for the first, 0.0454 for the second.

`O=C(O)CC(O)C(=O)O` (stereo unspecified) [Malic Acid] and `O=C(/C=C/c1ccc(O)c(O)c1/C=C/c1ccc(O)c(O)c1)O[C@H](Cc1ccc(O)c(O)c1)C(=O)O` [Salvianolic Acid A] are within 0.2 log units of each other in “NHEJ repair efficiency (log10)” value: -0.069 for the first, 0.0713 for the second.

`O=C(/C=C/c1ccc(O)cc1)OC[C@H]1O[C@@H](Oc2c(-c3ccc(O)cc3)oc3cc(O)cc(O)c3c2=O)[C@H](O)[C@@H](O)[C@@H]1O` [Tiliroside] and `C[C@H]1O[C@H](OC[C@H]2O[C@@H](Oc3c(-c4ccc(O)cc4)oc4cc(O)cc(O)c4c3=O)[C@H](O)[C@@H](O)[C@@H]2O)[C@@H](O)[C@@H](O)[C@@H]1O` [Kaempferol-3-O-Rutinoside] are within 0.2 log units of each other in “NHEJ repair efficiency (log10)” value: -0.00145 for the first, 0.0149 for the second.

`COc1ccc(-c2cc(=O)c3c(O)cc(O[C@@H]4O[C@H](CO[C@@H]5O[C@@H](C)[C@H](O)[C@@H](O)[C@H]5O)[C@@H](O)[C@H](O)[C@H]4O)cc3o2)cc1` [Linarin] was tested, and the “NHEJ repair efficiency (log10)” value was -0.0758.
